Shown are actives, neighbours in structure and some others; about 3.6% of the full set was active somewhere.
HSF1 inhib: HSF1 inhibitors in luciferase reporter cells, primary screen, cell-based, NIH3T3, luminescence; NIH3T3-HGL HSE-luciferase, MG132-induced, luminescence 8 h; hits give low values; activity change, negative = inhibition, % at 7.5 µM (by protocol); actives 0.77% (n = 300,000);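 active means more than half of replicate wells show activity change below -50%, luminescence cut by over half; inconclusive means some wells, but at most half, below -50%; inactive means no replicate well below -50%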;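 further: luciferase reports HSF-1 transcriptional activity via heat shock element; 0% = median of DMSO wells and -100% = zero luminescence signal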
TROY signal inh: inhibitors of TROY-driven NF-kB signaling, primary screen, Q293 LMP1-TROYcd cells, NF-kB luciferase, uHTS | actives 0.98% (n = 360,000) | inhibition, % at 10 µM | Q293 LMP1-TROYcd NF-kB luciferase reporter, 4 h;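 active means compounds whose plate-normalised and pattern-corrected inhibition of the luciferase reporter signal at the single screening dose is 50% or more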
TWEAK Fn14 block: inhibitors of TWEAK-Fn14 signaling, primary screen, luciferase reporter cells, uHTS; TWEAK-stimulated Fn14 reporter cells, luciferase luminescence, 8 h; inhibition, % at 10 µM; actives 2% (n = 360,000); AID 1159606, 2016; in the data active means inhibition above about 50%
LGR2 inh: inhibitors of bursicon-induced LGR2 CRE-luciferase signal, primary screen, cell-based, HEK293, CRE-luciferase reporter, bursicon stimulation; bursicon-stimulated, 4 h; AID 720647, 2013; inhibition, % at 9.99 µM; Drosophila bursicon receptor LGR2 (rickets); actives 0.35% (n = 380,000);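 active means drop in luminescence signal, shown as inhibition above about 50% in the replicate tests, limit read from the data, passing the limit was not always enough; inconclusive means probably only some replicates passing the limit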;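 further: agonist challenge used bursicon conditioned medium at about half maximal strength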
HSF1 activator: HSF-1 activators, primary screen, NIH3T3-HGL cells, MG132 stress, luminescence, single point; NIH3T3-HGL HSF-1 luciferase reporter, 8 h; 100% = twice DMSO control signal; activation, % at 9 µM; actives 1.7% (n = 300,000); AID 504408, 2011;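 active means mean replicate activation of at least 50% with a set share of replicates each reaching 50%; inconclusive means only one of those two conditions met; inactive means mean below 50% and too few replicates reaching it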;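 further: 0% = median of the neutral control wells and 100% = twice that signal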
EBV LMP1 NFkB: EBV LMP1-driven NF-kappaB luciferase reporter inhibitors, primary screen, cell-based, luminescence, single point; LMP1-induced NF-kappaB luciferase reporter cells; inhibition, % at 12.5 µM; actives 0.69% (n = 350,000); in the data active means inhibition above about 41%; inconclusive means no clear call, values can overlap the other calls;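 further: 0% = neutral control wells and 100% = reference inhibitor control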
Numbers without * were called inactive; ? = inconclusive; · = not tested or not shown.

SMILES	HSF1 inhib	TROY signal inh	TWEAK Fn14 block	LGR2 inh	HSF1 activator	EBV LMP1 NFkB
O=C([C@@H]1[C@@H](CO)[C@@H]2Cn3c(ccc(-c4ccc(F)cc4)c3=O)[C@@H]2N1Cc1cocn1)N1CCCCC1	·	·	·	10	·	·
Cc1ccc(Cn2c(N)c(S(=O)(=O)c3cccs3)c3nc4ccccc4nc32)cc1	·	63*	46	·	·	1
CCCN1CCC(=O)N([C@H](CSc2ccc(C)cc2)c2ccccc2)CC1	-5	50*	37	·	-25	-22
COc1ccc(/C=N/NC(=O)COc2ccccc2-c2ccccc2)cc1	-27	14	-37	-7	-21	74*
Cc1ccc2sc(-c3ccc(NC(=O)/C=C\C(=O)O)cc3)nc2c1	9	48	55*	?	26	-9
O=C(NC12CC3CC(CC(C3)C1)C2)c1ccccc1	-1	-10	6	-6	13	-10
CC(C)C(NC(=O)C1CCCCC1)C(=O)Nc1ccc2c(c1)OCCO2 (stereo unspecified)	-35	33	63*	·	-41	3
Cc1noc(C)c1NC(=O)Nc1ccc2c(c1)C(=O)N([C@@H](C)CO)C[C@@H](C)[C@@H](CN(C)S(=O)(=O)c1c(C)noc1C)OCCCC[C@@H](C)O2	·	·	·	11	·	·
COc1ccc(NC(=O)CN2C(=O)NC(C)(c3ccc(C)cc3)C2=O)c([N+](=O)[O-])c1 (stereo unspecified)	1	0	5	10	33	51*
COc1cc(Cl)ccc1OCc1cc(C(=O)NC(C)Cc2cnccn2)no1 (stereo unspecified)	38	-37	-9	-67	59*	-28
Cc1noc(C)c1NC(=O)N(C)C[C@H]1OCCCC[C@@H](C)Oc2ccc(NS(=O)(=O)c3ccccc3)cc2C(=O)N([C@@H](C)CO)C[C@@H]1C	·	·	·	-13	·	·
CC(C)(C)c1ccc2c(c1)OC(C(=O)N/N=C\c1ccc[nH]1)CO2 (stereo unspecified)	-73*	22	20	8	-75	-84
CCOc1ccc(-c2nc3ccccc3c(=O)o2)cc1	24	-9	34	12	55*	9
Cc1ccccc1NC(=S)NNC(=O)c1csc2c1CCC(C)C2 (stereo unspecified)	-69*	80*	87*	34	-76	-14
COc1ccccc1/C=N/NC(=Nc1ccc(C)cc1)c1nc2ccccc2s1	-6	·	·	·	4	·
Cc1noc(C)c1S(=O)(=O)Nc1ccc2c(c1)C(=O)N([C@H](C)CO)C[C@@H](C)[C@H](CN(C)C(=O)C1CCCCC1)OCCCC[C@@H](C)O2	·	·	·	10	·	·
C[C@@H]1CN([C@H](C)CO)C(=O)Cc2cc(NS(C)(=O)=O)ccc2O[C@@H]1CN(C)C(=O)Nc1ccccc1	·	·	·	16	·	·
CCOC(=O)c1ccc(NC(C)=O)c([N+](=O)[O-])c1	-7	69*	59*	-7	-7	-5
Cn1cnc(S(=O)(=O)N[C@@H]2C=C[C@H](CC(=O)N3CCN(c4ccccc4)CC3)O[C@@H]2CO)c1	·	·	·	-3	·	·
C/C(=N/NC(=O)c1cccs1)c1ccco1	14	-42	-30	-11	56*	-5
CCCCCCCCCCS(=O)(=O)N/N=C/c1ccc([N+](=O)[O-])cc1	13	51*	4	-8	39	5
Cc1nn(-c2ccccc2)c(Cl)c1C(=O)N1CCN(c2ncnc3c2cnn3-c2ccccc2)CC1	-77*	85*	106*	·	-82	53*
COc1ccc2c3c([nH]c2c1)[C@@H](CO)N(C(=O)C1CCCC1)CC31CCN(C(=O)NC(C)C)CC1	·	·	·	2	·	·
CNC[C@H]1Oc2ncc(-c3cccc(C(=O)N(C)C)c3)cc2C(=O)N([C@H](C)CO)C[C@@H]1C	·	·	·	-8	·	·
CCCOC1CCCN(C(=O)CCc2nnc(CCCCc3ccccc3)o2)C1 (stereo unspecified)	27	-29	-3	-14	56*	1
SMILES	HSF1 inhib	TROY signal inh	TWEAK Fn14 block	LGR2 inh	HSF1 activator	EBV LMP1 NFkB
CCOC(=O)COc1ccc2nsnc2c1	8	-4	-2	·	-8	0
CCn1nc(C(=O)NNC(=O)COc2ccccc2C)c2ccccc2c1=O	22	1	9	-5	57*	13
CCCN1C[C@H](C)[C@@H](OC)CN(C)C(=O)c2ccc(NS(=O)(=O)c3ccccc3)cc2OC[C@H]1C	·	·	·	-8	·	·
CC(C)NC(=O)Nc1ccc2c(c1)C(=O)N([C@@H](C)CO)C[C@@H](C)[C@H](CN(C)Cc1ccc3c(c1)OCO3)OCCCC[C@@H](C)O2	·	·	·	3	·	·
CCOC(=O)CC(=O)CSCC(=O)Nc1ccc(C)cc1	40	-15	7	·	86*	-2
Cc1nc(NC(=S)NC(=O)COc2ccccc2Cl)ccc1Br	4	-1	-41	8	21	5
CC(=O)Nc1ccc(C=NNC(=O)CCCC(=O)NN=Cc2ccc(NC(C)=O)cc2)cc1	·	2	19	3	·	81*
CC(C)Cc1nc2oc3c(NCCCN4CCOCC4)ncnc3c2c2c1CCC2	1	6	-54	·	31	-3
COC(=O)C1=C(C)NC2=C(C(=O)c3ccccc32)C1c1cccc(OC)c1 (stereo unspecified)	3	-3	16	·	8	10
O=C(O)c1cc(-c2cccc3ccccc23)nc2ccccc12	-88*	3	-19	14	-91	-5
C[C@H](NC(=O)C[C@@H]1C[C@@H]2c3cc(NC(=O)CC4CC4)ccc3O[C@@H]2[C@@H](CO)O1)c1ccccc1	·	·	·	12	·	·
COc1cc2c(cc1NC(=O)C(C)OC(=O)C1CC(=O)N(Cc3ccco3)C1)oc1ccccc12 (stereo unspecified)	35	-31	-22	·	74*	-15
O=C(CSc1n[nH]c(=O)[nH]c1=O)c1ccccc1	3	21	8	25	9	-3
CO[C@@H]1CN(C)C(=O)c2cc(NS(=O)(=O)c3ccccc3F)ccc2OC[C@H](C)NC[C@@H]1C	·	·	·	20	·	·
C/C(=N\NC(=O)c1ccccc1O)c1cccs1	5	-20	73*	52*	30	34
COc1cc(-c2cc3nc(NCCc4ccncc4)ccn3n2)cc(OC)c1OC	·	-2	18	-4	·	·
CCN1CCN(c2ccc(NC(=O)c3ccc(Br)o3)cc2)CC1	14	-12	-9	-33	56*	-20
CCC1CCC(NC(=O)Nc2cccc(OC)c2)CC1 (stereo unspecified)	25	-60	-18	-83	62*	-47
CC(C)(C)c1cc[n+](/C(C(=S)Nc2ccccc2F)=C(/[O-])c2ccc3c(c2)OCCO3)cc1	-46	-16	12	-32	-48	1
CC(C)c1ccc(NC(=O)CNC(=O)Cn2ccc3ccccc3c2=O)cc1	-8	-1	6	-9	-7	3
Cc1cc(N2CCN(C)CC2)nc2ccc(NC(=S)NCCC(C)C)cc12	-14	54*	25	2	-22	4
COc1cc2c(cc1NC(=O)C(C)Sc1ccc(NC(C)=O)cc1)oc1ccccc12 (stereo unspecified)	-60*	8	66*	-35	-68	-4
